The values that follow come from PubChem BioAssay (NCI).

About 83,000 compounds went through this panel and 20% of them were active in at least one assay; those are over-represented in the sample as a whole.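 The endpoint reported here, percent growth, reads 100 for growth as untreated, 0 for no net growth and -100 for all cells dead.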 A number with no mark means an inactive call. Activity calls are given as the source filed them. Rule for the calls: active = growth percent below 10; inactive = the rest.

Among the test systems are SR leukemia; RPMI-8226 leukemia; OVCAR-8 ovarian; OVCAR-5 ovarian; OVCAR-4 ovarian; SK-OV-3 ovarian; IGROV1 ovarian; OVCAR-3 ovarian; HS 578T breast; NCI/ADR-RES ovarian; T-47D breast; BT-549 breast; MDA-MB-435 melanoma; SW-620 colon; MCF7 breast; HCT-116 colon; HCC-2998 colon; KM12 colon.
Common to all, as to test: NCI-60 one-dose screen, 48 h (100 = growth as untreated, 0 = no growth, -100 = all killed)
Common to all, as to conditions: 10 µM unless noted

As for `COc1ccc2c(c1)c(-c1nc(-c3c[nH]c4ncccc34)cs1)cn2CCNC(=O)OC(C)(C)C`, the growth in the experiment on SR leukemia was 62.7%; with RPMI-8226 leukemia, 41.2%; with OVCAR-8 ovarian it was 45.7%; with OVCAR-5 ovarian it was 104%; in the experiment with OVCAR-4 ovarian, 55.7%; in the experiment on SK-OV-3 ovarian, 110%. For the same molecule, the growth in the experiment on IGROV1 ovarian was 61.1%; with OVCAR-3 ovarian, 84.4%; with HS 578T breast, 76.3%; with NCI/ADR-RES ovarian it was 56.6%; with T-47D breast, 9.63% (active); in the experiment with BT-549 breast, 84.5%. Besides, the growth with MDA-MB-435 melanoma is 94.7%; in the experiment on SW-620 colon, 96%; in the experiment on MCF7 breast, 37.3%; with HCT-116 colon, 87.6%; in the experiment with HCC-2998 colon it was 96.6%; with KM12 colon, 46.1%.
`Cc1cccc(C)c1NCc1nc(-c2ccccc2)n[nH]1`: the growth was 102% in the experiment on SR leukemia; 108% with RPMI-8226 leukemia; 102% in the experiment on OVCAR-8 ovarian; 95.6% with OVCAR-5 ovarian; 102% in the experiment on OVCAR-4 ovarian; 93.7% in the experiment on SK-OV-3 ovarian. The growth was 94.6% in the experiment on IGROV1 ovarian; 113% with OVCAR-3 ovarian; 108% with HS 578T breast; 103% in the experiment with NCI/ADR-RES ovarian; 87.8% in the experiment on T-47D breast; 94.8% in the experiment on BT-549 breast. Moreover, the growth with MDA-MB-435 melanoma is 101%; with SW-620 colon it was 109%; in the experiment with MCF7 breast it was 88.2%; in the experiment with HCT-116 colon, 98.7%; in the experiment with HCC-2998 colon, 101%; in the experiment on KM12 colon it was 103%.
As for `Fc1ccc(Nc2nc(Nc3ccc(-c4nc5ccccc5[nH]4)cc3)nc(N3CCCC3)n2)cc1`, the growth in the experiment on SR leukemia is 10.7%; in the experiment with RPMI-8226 leukemia it was -11.6% (active); with OVCAR-8 ovarian, 81.7%; in the experiment with OVCAR-5 ovarian, 97.4%; in the experiment on OVCAR-4 ovarian, 88.6%; in the experiment on SK-OV-3 ovarian, 75.1%. Further, the growth with IGROV1 ovarian is 83%; with OVCAR-3 ovarian, 94.4%; in the experiment with HS 578T breast, 84.6%; in the experiment on NCI/ADR-RES ovarian it was 63%; in the experiment on T-47D breast, 44.6%; in the experiment with BT-549 breast, 85.1%. Besides, the growth in the experiment with MDA-MB-435 melanoma is 98.1%; with SW-620 colon, 0.692% (active); in the experiment with MCF7 breast it was 32.7%; in the experiment with HCT-116 colon it was -53.6% (active); in the experiment on HCC-2998 colon, 55.7%; with KM12 colon, 83.8%.
For the molecule `C[C@@H]1CCCCCCCCC[C@H](O)C(=O)C[C@@H](SC[C@@H](O)C(=O)O)C(=O)O1`, the growth with SR leukemia was 74.4%; in the experiment on RPMI-8226 leukemia, -2.38% (active); in the experiment on OVCAR-8 ovarian it was 94.5%; with OVCAR-5 ovarian, 104%; in the experiment on OVCAR-4 ovarian, 110%; in the experiment on SK-OV-3 ovarian it was 104%. The growth is 115% with IGROV1 ovarian; 107% in the experiment with OVCAR-3 ovarian; 113% in the experiment with HS 578T breast; 106% with NCI/ADR-RES ovarian; 75.8% with T-47D breast; 91.8% with BT-549 breast. In addition, the growth in the experiment on MDA-MB-435 melanoma was 103%; with SW-620 colon, 103%; in the experiment on MCF7 breast, 33.9%; in the experiment on HCT-116 colon, 54.5%; in the experiment with HCC-2998 colon, 109%; in the experiment with KM12 colon it was 95.8%.
For `NCCn1cc(-c2nc(-c3c[nH]c4ncccc34)cs2)c2cc(Br)ccc21`, the growth with SR leukemia is 15.2%; in the experiment with RPMI-8226 leukemia, 43.3%; in the experiment on OVCAR-8 ovarian, 91.6%; with OVCAR-5 ovarian it was 89.4%; in the experiment with OVCAR-4 ovarian, 54.7%; in the experiment on SK-OV-3 ovarian, 90.8%. The growth is 43.6% in the experiment on IGROV1 ovarian; 82.4% in the experiment on OVCAR-3 ovarian; 83.1% in the experiment with HS 578T breast; 90% with NCI/ADR-RES ovarian; 44.8% with T-47D breast; 97.8% in the experiment with BT-549 breast. Besides, the growth in the experiment with MDA-MB-435 melanoma was 84.8%; in the experiment on SW-620 colon it was 7.12% (active); in the experiment with MCF7 breast, 30.7%; with HCT-116 colon, 66.6%; with HCC-2998 colon, 100%; in the experiment on KM12 colon, 65.2%.
On to `c1csc(-c2nc(-c3cc4ccccc4c(N4CCOCC4)n3)cs2)c1`, for which the growth with SR leukemia is 97.7%; in the experiment with RPMI-8226 leukemia it was 106%; with OVCAR-8 ovarian, 102%; in the experiment on OVCAR-5 ovarian it was 124%; in the experiment on OVCAR-4 ovarian, 110%; in the experiment with SK-OV-3 ovarian, 99.5%. The growth is 86.3% in the experiment on IGROV1 ovarian; 111% in the experiment on OVCAR-3 ovarian; 99.9% in the experiment on HS 578T breast; 94.2% with NCI/ADR-RES ovarian; 71.2% in the experiment with T-47D breast; 103% in the experiment with BT-549 breast. Also, the growth was 38% in the experiment with MDA-MB-435 melanoma; 97.2% with SW-620 colon; 80.5% in the experiment with MCF7 breast; 100% in the experiment with HCT-116 colon; 103% with HCC-2998 colon; 99.7% in the experiment on KM12 colon.
For the molecule `COC(=O)[C@]12CC[C@@H](C)[C@H](C)[C@@H]1C1=CC[C@@H]3[C@@](C)(CC#N)C4=C(C[C@@]3(C)[C@]1(C)CC2)OC[C@]4(C)C=O`, the growth was 2.49% (active) in the experiment with SR leukemia; 2.46% (active) in the experiment with RPMI-8226 leukemia; 5.29% (active) with OVCAR-8 ovarian; -48.3% (active) in the experiment on OVCAR-5 ovarian; 10% in the experiment with OVCAR-4 ovarian; 0.91% (active) with SK-OV-3 ovarian. The growth is 22.9% in the experiment with IGROV1 ovarian; -59.6% (active) with OVCAR-3 ovarian; -0.493% (active) in the experiment with HS 578T breast; -11.3% (active) in the experiment on NCI/ADR-RES ovarian; -9.08% (active) in the experiment on T-47D breast; -15.2% (active) with BT-549 breast. Also, the growth in the experiment with MDA-MB-435 melanoma is 3.05% (active); with SW-620 colon, 0.614% (active); in the experiment on MCF7 breast, -10.2% (active); in the experiment on HCT-116 colon, 3.7% (active); with HCC-2998 colon, -45.3% (active); in the experiment on KM12 colon, 4.23% (active).
For `CC[C@H](CC[C@@H](C)[C@H]1CC[C@H]2[C@@H]3/C(=C/c4cccnc4)C(=O)C4=CC(=O)CC[C@]4(C)[C@H]3CC[C@]12C)C(C)C`, the growth in the experiment on SR leukemia was 62.4%; in the experiment with RPMI-8226 leukemia, 74.4%; in the experiment with OVCAR-8 ovarian, 64.5%; with OVCAR-5 ovarian, 105%; in the experiment with OVCAR-4 ovarian, 100%; in the experiment with SK-OV-3 ovarian, 112%. The growth in the experiment with IGROV1 ovarian is 95.6%; with OVCAR-3 ovarian, 102%; with HS 578T breast, 107%; with NCI/ADR-RES ovarian, 90.5%; in the experiment on T-47D breast, 47.7%; with BT-549 breast, 91.3%. The growth was 99.7% in the experiment with MDA-MB-435 melanoma; 93.7% with SW-620 colon; 51% in the experiment with MCF7 breast; 61.9% in the experiment on HCT-116 colon; 98.8% in the experiment on HCC-2998 colon; 97.1% in the experiment with KM12 colon.
